Measured values as given in the OligoGym collection.
Also: reference of the scale not given here.

These sequences were tested against AMY2A (assay: pooled miR-30 sensor sort-seq; sequence = guide strand). Settings: shRNA.
TTAAGTAAGACATCTTCTCTCC was tested, and the sensor-assay potency score (higher = more potent) was 0.353.
With TTATCCACAAAGACAAGCGCTC the sensor-assay potency score (higher = more potent) was -0.172.
In the case of TTTACCATCATTGAAATCCCAT, the sensor-assay potency score (higher = more potent) is reported as -0.145.
With TACATTGCGGAAAATAACCATG the sensor-assay potency score (higher = more potent) was -1.22.
Sequence TTAAAGAAAATGACCAGTCATC has a sensor-assay potency score (higher = more potent) of -0.896.
Sequence TTGTACAGCCTAGCATCCCAGA has a sensor-assay potency score (higher = more potent) of -1.14.

These sequences were tested against ANAPC5 in the same assay as above. Settings: shRNA.
TACAGTTTAAACACTTGGCTGA showed a sensor-assay potency score (higher = more potent) of 0.833.
TCACATAACATCCATAACTGGG gave a sensor-assay potency score (higher = more potent) of -0.755.
Sequence TTGAACTGAAAACATCTTGGAC has a sensor-assay potency score (higher = more potent) of -0.413.
Work on ATAGCTATCGGATCTCTTCTGC yielded a sensor-assay potency score (higher = more potent) of 0.457.
TTTGACAGTGTAATATCTGGGC gave a sensor-assay potency score (higher = more potent) of 0.588.
For TTTGATTCTGATCTGCACTGAA, the sensor-assay potency score (higher = more potent) was 0.516.
TGTAATACAACCGCTTTCCTAT showed a sensor-assay potency score (higher = more potent) of -0.539.
